Drawing on PubChem BioAssay (NCATS), this text covers efficacy, AC50 and outcome for 30 compounds.

Usually AC50 stands for the concentration giving half of the maximal activity seen.

Molecules are shown by their SMILES. A number with no mark means an inactive call. For part of these data: Entries with a potency or affinity are not part of this list. Active and inactive are the calls of the source. How the calls were made is not given here.

The conditions of experiment [1]: Ebola virus entry assay, green fluorescence channel.
The conditions of experiment [2]: Ebola virus entry assay, blue channel fluorescence.
The conditions of experiment [3]: Ebola virus entry assay, ratio channel.
The conditions of experiment [4]: Ebola virus entry assay, reporter ratio channel; Channel type: primary.
Wherever efficacy is given: 0% is about no effect.

Turning to `O=C1[C@H]2CCCC[C@H]2C(=O)N1CCCCN1CCN(c2nsc3ccccc23)CC1`, the efficacy in experiment [1] was 104%. Further, the concentration at half-maximal activity (AC50) in experiment [2] is 20 µM (active); in experiment [3] it was 17.8 µM (active); in experiment [4] it was 17.8 µM (active).
As to `NC(=O)C1(N2CCCCC2)CCN(CCCN2c3ccccc3CCc3ccc(Cl)cc32)CC1`, the efficacy in experiment [1] was -222%. For the same compound, the AC50 was 3.98 µM (active) in experiment [2], 3.55 µM (active) in experiment [3] and 3.55 µM (active) in experiment [4].
Take `O=C1NC2CCCCN2C12CCN(CCCN1c3ccccc3CCc3ccc(Cl)cc31)CC2` (stereo not given): the efficacy in experiment [1] was -203%. The half-maximal activity concentration (AC50) in experiment [2] is 4.47 µM (active); in experiment [3], 3.16 µM (active); in experiment [4] it was 3.16 µM (active).
As for `CN1CCCN(C(c2ccccc2)c2ccc(Cl)cc2)CC1` (stereo not given), the efficacy in experiment [1] is 53.7%. Further, the AC50 in experiment [2], in experiment [3] and in experiment [4] was 3.16 µM (active) throughout.
`Cc1nc2ccccc2n1Cc1ccc(Cl)cc1`: in experiment [1], the efficacy is 42.7%. The call in experiment [2], in experiment [3] and in experiment [4] was inactive.
With `CCCCC[C@H](O)C=C[C@H]1[C@H](O)CC(=O)[C@H]1CC=CCCCC(=O)O`, the efficacy in experiment [1] is 75.7%. For the same compound, the figures for the AC50 in experiment [2], in experiment [3] and in experiment [4] were 8.91 µM (active), 7.08 µM (active) and 7.08 µM (active), respectively.
As for `CCN(CCCCOC(=O)c1ccc(OC)c(OC)c1)C(C)Cc1ccc(OC)cc1` (stereo not given), the efficacy in experiment [1] is 112%. Also, the results for the concentration at half-maximal activity (AC50) in experiment [2], in experiment [3] and in experiment [4] were 20 µM (active), 15.8 µM (active) and 15.8 µM (active), respectively.
For the compound `O=C(CN1CCN(Cc2ccc3c(c2)OCO3)CC1)N1c2ccccc2Sc2ccccc21`, the efficacy in experiment [1] was 86.4%. Further, the AC50 was 39.8 µM (active) in experiment [2], 25.1 µM (active) in experiment [3] and 25.1 µM (active) in experiment [4].
With `c1ccc2c(c1)CCc1ccccc1N2`, the efficacy in experiment [1] is -29.2%. In addition, the AC50 in experiment [2] was 17.8 µM (active). Moreover, the outcome in experiment [3] and in experiment [4] was inactive.
As for `COC(=O)C1=C(C)NC(C)=C(C(=O)OCCN2CCN(C(c3ccccc3)c3ccccc3)CC2)C1c1cccc([N+](=O)[O-])c1` (stereo not given), the efficacy in experiment [1] is 60.1%. For the same compound, the values for the AC50 in experiment [2], in experiment [3] and in experiment [4] were 15.8 µM (active), 10 µM (active) and 10 µM (active), respectively.
Turning to `CCc1cccc(N(C)C(N)=Nc2cccc3ccccc23)c1`, the efficacy in experiment [1] was 108%. Further, the results for the AC50 in experiment [2], in experiment [3] and in experiment [4] were 20 µM (active), 14.1 µM (active) and 14.1 µM (active), respectively.
On to `CN1CCC(N(Cc2cccs2)c2ccccc2)CC1`, for which the efficacy in experiment [1] was 53.5%. Also, the AC50 in experiment [2] is 3.55 µM (active); in experiment [3], 3.16 µM (active); in experiment [4] it was 3.16 µM (active).
With `COc1cccc(CCc2ccccc2OCC(CN(C)C)OC(=O)CCC(=O)O)c1` (stereo not given), the efficacy in experiment [1] is 95.8%. Besides, the values for the AC50 in experiment [2], in experiment [3] and in experiment [4] were 1.78 µM (active), 2 µM (active) and 2 µM (active), respectively.
Take `CCc1ccc(C(=O)C(C)CN2CCCCC2)cc1` (stereo not given): the efficacy in experiment [1] is 36.6%. Besides, the values for the half-maximal activity concentration (AC50) in experiment [2] and in experiment [4] were 39.8 µM (active) and 28.2 µM (active), respectively. Moreover, in experiment [3], the result was inactive.
Consider `NC1(c2ccc(-c3nc4ccn5c(=O)[nH]nc5c4cc3-c3ccccc3)cc2)CCC1`, for which the efficacy in experiment [1] is 104%. For the same compound, the concentration at half-maximal activity (AC50) in experiment [2] is 2.82 µM (active); in experiment [3], 2.51 µM (active); in experiment [4], 2.51 µM (active).
In the case of `Oc1cccc(-c2c3nc(c(-c4cccc(O)c4)c4ccc([nH]4)c(-c4cccc(O)c4)c4nc(c(-c5cccc(O)c5)c5ccc2[nH]5)CC4)C=C3)c1`, the efficacy in experiment [1] was 82.1%. In addition, the AC50 was 20 µM (active) in experiment [2], 22.4 µM (active) in experiment [3] and 22.4 µM (active) in experiment [4].
`CCCCCCCCCCCCCCCC[N+](C)(C)Cc1ccccc1`: the efficacy in experiment [1] was -178%. Also, the AC50 in experiment [2] was 31.6 µM (active); in experiment [3], 22.4 µM (active); in experiment [4] it was 22.4 µM (active).
With `CCN(CC)CCOC(=O)C1(c2ccccc2)CCCC1`, in experiment [1], the efficacy is 69.1%. Further, the AC50 was 28.2 µM (active) in experiment [2], 20 µM (active) in experiment [3] and 20 µM (active) in experiment [4].
As to `CCCCNc1ccc(C(=O)OCCN(C)C)cc1`, the efficacy in experiment [1] is 66.1%. Besides, the AC50 is 20 µM (active) in experiment [2], 28.2 µM (active) in experiment [3] and 28.2 µM (active) in experiment [4].
As for `COC(=O)[C@H]1[C@H]2C[C@@H]3c4[nH]c5cc(OC)ccc5c4CCN3C[C@H]2C[C@@H](OC(=O)COc2ccc(OC)cc2)[C@@H]1OC`, the efficacy in experiment [1] was 21%. Moreover, the AC50 in experiment [2] is 22.4 µM (active); in experiment [3], 25.1 µM (active); in experiment [4], 25.1 µM (active).
For the compound `Cc1oc(-c2ccccc2)nc1CCC(=O)c1ccc(CC2SC(=O)NC2=O)cc1` (stereo not given), in experiment [1], the efficacy was 43.2%. In addition, the compound was called inactive in experiment [2], in experiment [3] and in experiment [4].
In the case of `COC1=C(OC)C(=O)C(CCCCCCCCCCO)=C(C)C1=O`, the efficacy in experiment [1] was 52%. Besides, the call in experiment [2], in experiment [3] and in experiment [4] was inactive.
For the compound `CN1CCCN=C1COC(=O)C(O)(c1ccccc1)C1CCCCC1` (stereo not given), in experiment [1], the efficacy was 75.7%. Also, the AC50 in experiment [2], in experiment [3] and in experiment [4] was 12.6 µM (active) each time.
For the compound `CN1CCN(CCCN2c3ccccc3Sc3ccc(S(=O)(=O)N(C)C)cc32)CC1`, the efficacy in experiment [1] is 146%. Further, the AC50 in experiment [2] was 2.51 µM (active); in experiment [3], 2.24 µM (active); in experiment [4], 2.24 µM (active).
For the compound `CCCC(C(=O)OCCN(CC)CC)(c1ccccc1)c1ccccc1`, the efficacy in experiment [1] is -182%. Moreover, the AC50 in experiment [2] is 3.16 µM (active); in experiment [3] it was 2.24 µM (active); in experiment [4], 2.24 µM (active).
With `C[C@@H]1CN(CCCn2c3ccccc3c3ccccc32)C[C@H](C)N1`, the efficacy in experiment [1] is -134%. Moreover, the AC50 in experiment [2], in experiment [3] and in experiment [4] was 3.16 µM (active) in each case.
Turning to `CCCCCCCCCCCCCCCC[n+]1ccccc1`, the efficacy in experiment [1] is -209%. In addition, the AC50 was 20 µM (active) in experiment [2], 14.1 µM (active) in experiment [3] and 14.1 µM (active) in experiment [4].
For `CN1CCCCC1CCN1c2ccccc2Sc2ccc(S(C)=O)cc21` (stereo not given), in experiment [1], the efficacy was 68.6%. Further, the results for the AC50 in experiment [2], in experiment [3] and in experiment [4] were 7.08 µM (active), 7.94 µM (active) and 7.94 µM (active), respectively.
Turning to `Cc1nc2n(c(=O)c1CCN1CCC(C(=O)c3ccc(F)cc3)CC1)CCS2`, in experiment [1], the efficacy is 91.8%. The call in experiment [2], in experiment [3] and in experiment [4] was inactive.
As for `CCOC(=O)Cn1cccc1-c1nc(-c2ccc(OC)cc2)c(-c2ccc(OC)cc2)s1`, in experiment [1], the efficacy was 34.5%. The AC50 in experiment [2], in experiment [3] and in experiment [4] was 0.708 µM (active) throughout.
